From PubChem BioAssay (NCATS)
Calls of active or inactive are those of the source. Calls come from the whole dose curve.

molecular target: Catechol O-methyltransferase (Homo sapiens) (UniProt P21964); assay: Confirmatory Screen for Target Class Profiling of Small Molecule Inhibitors of Methyltransferases (AID 1745852); settings: MTase-Glo luminescence, SAH detection, recombinant enzyme; measured here: COMT max response; stronger effect = lower value; for activity change, negative = inhibition: % is set by controls: 0 for no effect and ±100 for the full control effect
Potency is the fitted concentration of half-maximal effect.

Sequence of Catechol O-methyltransferase (Homo sapiens) (P21964 whole entry, looked up): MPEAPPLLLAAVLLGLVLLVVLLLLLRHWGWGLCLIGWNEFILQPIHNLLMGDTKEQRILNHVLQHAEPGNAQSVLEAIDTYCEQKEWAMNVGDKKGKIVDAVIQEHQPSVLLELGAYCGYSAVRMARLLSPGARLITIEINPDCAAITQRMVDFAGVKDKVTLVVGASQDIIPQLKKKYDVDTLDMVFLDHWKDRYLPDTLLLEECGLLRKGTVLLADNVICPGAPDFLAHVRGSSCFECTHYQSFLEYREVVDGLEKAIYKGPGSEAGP

Row | Structure (SMILES) | activity
1 | NCC(CNc1nc(Nc2cccc(NC(=O)N3CCCC3)c2)ncc1I)C(=O)c1cccs1 (stereo not given) | -3.81%
2 | CN(C)CCCn1cc(C2=C(c3c[nH]c4ccccc34)C(=O)NC2=O)c2ccccc21 | -45.6%
3 | C/C(=N\N=C(N)N)c1cc(NC(=O)CCCCCCCCC(=O)Nc2cc(/C(C)=N/N=C(N)N)cc(/C(C)=N/N=C(N)N)c2)cc(/C(C)=N/N=C(N)N)c1 | -85.9%
4 | O=C([C@@H]1CCCN(c2ccc3[nH]c(C4(n5cc(Cl)cn5)CC4)nc3n2)C1)N1CCCC1 | -0.433%
5 | COc1cccc(-c2cn(-c3ccc(CCN4CCC(O)CC4)cc3)c3ncnc(N)c23)c1 | -79.5%

molecular target: Guanidinoacetate N-methyltransferase (Homo sapiens) (UniProt Q14353); assay: as above; settings: MTase-Glo luminescence, SAH detection, recombinant enzyme; activity change, negative = inhibition: at 57.3 µM (top of the series) unless noted; series mostly up to 57.3 µM

Row | Structure (SMILES) | activity change, negative = inhibition | Potency
6 | NCC(CNc1nc(Nc2cccc(NC(=O)N3CCCC3)c2)ncc1I)C(=O)c1cccs1 (stereo not given) | 0% | –
7 | CN(C)CCCn1cc(C2=C(c3c[nH]c4ccccc34)C(=O)NC2=O)c2ccccc21 | – | 27.1 µM (active)
8 | C/C(=N\N=C(N)N)c1cc(NC(=O)CCCCCCCCC(=O)Nc2cc(/C(C)=N/N=C(N)N)cc(/C(C)=N/N=C(N)N)c2)cc(/C(C)=N/N=C(N)N)c1 | – | 27.1 µM (active)
9 | O=C([C@@H]1CCCN(c2ccc3[nH]c(C4(n5cc(Cl)cn5)CC4)nc3n2)C1)N1CCCC1 | 0% | –
10 | COc1cccc(-c2cn(-c3ccc(CCN4CCC(O)CC4)cc3)c3ncnc(N)c23)c1 | – | 24.1 µM (active)

molecular target: Nicotinamide N-methyltransferase (Homo sapiens) (UniProt P40261); assay: as above; settings: MTase-Glo luminescence, SAH detection, recombinant enzyme; measured here: NNMT max response; stronger effect = lower value
Sequence (P40261 whole entry, looked up): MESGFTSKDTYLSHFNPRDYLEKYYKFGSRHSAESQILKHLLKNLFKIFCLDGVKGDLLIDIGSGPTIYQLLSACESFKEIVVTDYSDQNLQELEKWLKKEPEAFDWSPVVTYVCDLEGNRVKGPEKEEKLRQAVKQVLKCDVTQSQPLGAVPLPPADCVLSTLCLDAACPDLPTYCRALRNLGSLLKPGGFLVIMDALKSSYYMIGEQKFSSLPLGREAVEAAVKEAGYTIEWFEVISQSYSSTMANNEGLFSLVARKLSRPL

Row | Structure (SMILES) | activity
11 | NCC(CNc1nc(Nc2cccc(NC(=O)N3CCCC3)c2)ncc1I)C(=O)c1cccs1 (stereo not given) | -36.6%
12 | CN(C)CCCn1cc(C2=C(c3c[nH]c4ccccc34)C(=O)NC2=O)c2ccccc21 | -41.3%
13 | C/C(=N\N=C(N)N)c1cc(NC(=O)CCCCCCCCC(=O)Nc2cc(/C(C)=N/N=C(N)N)cc(/C(C)=N/N=C(N)N)c2)cc(/C(C)=N/N=C(N)N)c1 | -74.6%
14 | O=C([C@@H]1CCCN(c2ccc3[nH]c(C4(n5cc(Cl)cn5)CC4)nc3n2)C1)N1CCCC1 | 0.992%
15 | COc1cccc(-c2cn(-c3ccc(CCN4CCC(O)CC4)cc3)c3ncnc(N)c23)c1 | -80.6%

molecular target: Phenylethanolamine N-methyltransferase (Homo sapiens) (UniProt P11086); assay: as above; settings: MTase-Glo luminescence, SAH detection, recombinant enzyme; measured here: PNMT max response; stronger effect = lower value
Sequence (P11086 whole entry, looked up): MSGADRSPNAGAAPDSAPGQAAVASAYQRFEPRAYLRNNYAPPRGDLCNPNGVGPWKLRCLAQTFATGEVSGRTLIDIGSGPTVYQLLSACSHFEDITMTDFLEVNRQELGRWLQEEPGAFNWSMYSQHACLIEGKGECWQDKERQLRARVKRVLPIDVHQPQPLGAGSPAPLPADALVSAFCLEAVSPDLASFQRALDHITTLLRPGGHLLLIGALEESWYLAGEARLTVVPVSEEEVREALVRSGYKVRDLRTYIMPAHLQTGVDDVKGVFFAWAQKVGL

Row | Structure (SMILES) | activity
16 | NCC(CNc1nc(Nc2cccc(NC(=O)N3CCCC3)c2)ncc1I)C(=O)c1cccs1 (stereo not given) | -13.7%
17 | CN(C)CCCn1cc(C2=C(c3c[nH]c4ccccc34)C(=O)NC2=O)c2ccccc21 | -44.4%
18 | C/C(=N\N=C(N)N)c1cc(NC(=O)CCCCCCCCC(=O)Nc2cc(/C(C)=N/N=C(N)N)cc(/C(C)=N/N=C(N)N)c2)cc(/C(C)=N/N=C(N)N)c1 | -75.4%
19 | O=C([C@@H]1CCCN(c2ccc3[nH]c(C4(n5cc(Cl)cn5)CC4)nc3n2)C1)N1CCCC1 | 0.881%
20 | COc1cccc(-c2cn(-c3ccc(CCN4CCC(O)CC4)cc3)c3ncnc(N)c23)c1 | -84.3%
